Inconclusive results are not listed. Active and inactive are the calls of the source. Unless noted, calls come from the whole dose curve; as a rule, active = well fitted curve in the direction sought with a large enough effect in the repeat runs; inconclusive = weak or mixed curves; inactive = no such curve, though single readings can be large; an effect the other way counts as inactive or inconclusive.
How the values were obtained:
[1] = qHTS RealTime-Glo MT Cell Viability Assay in HEK293 cells - 24 hour (AID 1224886); note: top concentration of the series differs between compounds; nearly all actives have a fitted effect of over 50% in size
Summary of the method: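 HEK293 cells were seeded at 600 cells/well together with NanoLuc luciferase and cell-permeant prosubstrate, preincubated 5 h at 37 C/5% CO2, then given compound in DMSO by pintool. Luminescence from viable-cell prosubstrate reduction was read repeatedly over 40 h.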

[2] = qHTS RealTime-Glo MT Cell Viability Assay in HEK293 cells - 8 hour (AID 1224887); note: top concentration of the series differs between compounds; nearly all actives have a fitted effect of over 50% in size
Summary of the method: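 Real-time viability in HEK293: signal arises when living cells convert a prosubstrate for NanoLuc in the medium, so luminescence tracks viable cell number. Compound (23 nL, DMSO) added 5 h post-seeding; kinetic reads at 0–40 h, 37 C.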

[3] = A CellTox Green Cytotoxicity Assay to monitor cytotoxicity in HEK293 cells - 16 hour (AID 1224888); note: nearly all actives have a fitted effect of over 35% in size
Summary of the method: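 Cells (HEK293, 600/well) and dye reagent are dispensed together. After 5 h at 37 C, 23 nL compound is pinned in. Plates stay at 37 C for 40 h with fluorescence read at 0h, 8h, 16h, 24h, 32h and 40h.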

[4] = qHTS RealTime-Glo MT Cell Viability Assay in HepG2 cells - 0 hour (AID 1224889); note: nearly all actives have a fitted effect of over 50% in size
Summary of the method: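 HepG2 cells were seeded at 600 cells/well together with NanoLuc luciferase and a cell-permeant prosubstrate, preincubated 5 h at 37 C/5% CO2, then pin-dosed with compounds in DMSO. Nonlytic luminescence from viable cells was read at each time point.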

[5] = A CellTox Green Cytotoxicity Assay to monitor cytotoxicity in HepG2 cells - 8 hour (AID 1224890); note: nearly all actives have a fitted effect of over 45% in size
Summary of the method: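 Cells and non-lytic dye reagent are dispensed together (600 HepG2 cells/well) and incubated 5 h before DMSO compound transfer. Kinetic fluorescence is then recorded in the same wells during 40 h at 37 C.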

[6] = qHTS assay to identify small molecule antagonists of the estrogen receptor alpha (ER-alpha) signaling pathway using the BG1 cell line in the presence of 0.1 nM 17-beta-estradiol - cell viability counter screen (AID 1259241); note: nearly all actives have a fitted effect of over 40% in size
Summary of the method: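 In this screen, hormone-deprived VM7Luc4E2 cells were seeded at 4,000 per well, dosed with compound and 0.1 nM estradiol final, and incubated 22 hr at 37C and 5% CO2; fluorogenic live-cell protease signal reported viability.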

[7] = qHTS assay to identify small molecule antagonists of the androgen receptor (AR) signaling pathway using the MDA cell line in the presence of 0.5 nM R1881 - cell viability counter screen (AID 1259242); note: nearly all actives have a fitted effect of over 45% in size
Summary of the method: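 Steps: plate MDA-kb2 cells, rest 5 hr at 37C without CO2; pin in compounds in DMSO; add R1881 to 0.5 nM final; incubate 16 hr; add CellTiter-Fluor, 30 min; read fluorescence.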

[8] = qHTS assay to identify small molecule phospholipidosis (PLD) inducers (AID 1259344; active = well fitted curve in the direction sought with a large enough effect; an effect the other way counts as inactive or inconclusive)
Summary of the method: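 After 4 h attachment on collagen I, HepG2 cells were dosed with compound alongside LipidTOX Red, kept 24 h at 37 C, fixed, and imaged for lamellar phospholipid pits.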

[9] = qHTS assay to identify small molecule HDAC inhibitors (AID 1259364);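 note: wild-type HCT-116 cells with endogenous class I/II HDAC activity; top concentration of the series differs between compounds; nearly all actives have a fitted effect of over 45% in size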
Summary of the method: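 Cells (HCT-116, wild type) are seeded at 1,500 per well, incubated overnight, treated with compound in DMSO for 2 hr, then developed with HDAC-Glo I/II reagent for 30 min at room temperature.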

[10] = qHTS assay to identify small molecule agonists of the sonic hedgehog signaling (Shh) pathway - cell viability counter screen (AID 1259366); note: nearly all actives have a fitted effect of over 50% in size
Summary of the method: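 In quantitative high-throughput format, 3T3 Gli1-Luc cells were exposed to compounds for 24hr and multiplexed for viability using CellTiter-Fluor, incubated 1hr at 37C before the fluorescence read.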

[11] = qHTS assay to identify small molecule agonists of the sonic hedgehog signaling (Shh) pathway (AID 1259368; calls by dose curve;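 note: NIH/3T3-derived 3T3Gli1-Luc cells carrying a stable Gli1-driven firefly luciferase reporter; series mostly up to about 92 µM; nearly all actives have a fitted effect of over 15% in size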)
Summary of the method: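 Cells of a mouse NIH/3T3 clone stably expressing luciferase under the Gli1 transcriptional response element are exposed to test chemicals for 24 hr at 37 C. Pathway activation is detected as a rise in luminescence.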

[12] = qHTS assay to identify small molecule antagonists of the sonic hedgehog signaling (Shh) pathway (AID 1259369; calls by dose curve; note: nearly all actives have a fitted effect of over 45% in size)
Summary of the method: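 Cells are plated and held 4hr at 37 C, compounds (DMSO) are pinned in, conditioned medium is added to stimulate the pathway, and after 24hr luciferase reagent is added for 30min before luminescence is read.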

[13] = target: Estrogen receptor beta (Homo sapiens) (UniProt Q92731); experiment: qHTS assay to identify small molecule agonists of the estrogen receptor beta (ER-beta) signaling pathway (AID 1259377; active = well fitted activation curve with a large enough effect in the signal ratio in the repeat runs, not every such curve was filed as active; the % refers to the signal ratio)
Summary of the method: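 Reporter cells (HEK293T, ER-beta-UAS-bla) receive compounds or DMSO after a 6 hr pre-incubation. They then incubate 16 hr at 37C/5% CO2, and fluorescence from LiveBLAzer B/G substrate is measured after 2 hours at room temperature.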

[14] = qHTS assay to identify small molecule agonists of the androgen receptor (AR) signaling pathway in the presence of an antagonist - cell viability counter screen (AID 1259379);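 note: MDA-kb2 human breast cancer cells carrying an MMTV luciferase reporter; series mostly up to about 92 µM; nearly all actives have a fitted effect of over 25% in size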
Summary of the method: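 Cytotoxicity is assessed by CellTiter-Fluor in MDA-kb2 cells carrying an MMTV-driven luciferase reporter. Cells receive 3.0uM nilutamide plus compounds at 15 concentrations and incubate 16 hr at 37C without CO2 before fluorescence reading.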

[15] = qHTS assay to identify small molecule agonists of the estrogen receptor beta (ER-beta) signaling pathway - cell viability counter screen (AID 1259380); note: nearly all actives have a fitted effect of over 30% in size
Summary of the method: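 Cytotoxicity is measured in parallel with the reporter screen: after 16 hr compound exposure at 37C and a 2 hr LiveBLAzer step, CellTiter-Glo is added to the same ER-beta-UAS-bla HEK293T wells and luminescence read after 30 min.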

[16] = target: Estrogen receptor (Homo sapiens) (UniProt P03372); experiment: qHTS assay to identify small molecule antagonists of the estrogen receptor alpha (ER-alpha) signaling pathway using the BG1 cell line in the presence of 0.1 nM 17-beta-estradiol (AID 1259244); note: nearly all actives have a fitted effect of over 50% in size
Summary of the method: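 Antagonist mode: compounds in DMSO are pinned onto VM7Luc4E2 reporter cells, 0.1 nM final 17beta-estradiol is added, and after 22 h at 37C luciferase luminescence is measured with ONE-Glo.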

[17] = qHTS assay to identify small molecule HDAC inhibitors - cell viability counter screen (AID 1259365)
Summary of the method: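 Measured quantity is CellTiter-Glo luminescence from wild-type HCT-116 cells after compound incubation of 2hr at 37C, 5% CO2; reagent developed 30min at room temperature.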

[18] = target: Estrogen receptor beta (Homo sapiens) (UniProt Q92731); experiment: qHTS assay to identify small molecule antagonists of the estrogen receptor beta (ER-beta) signaling pathway (AID 1259378; active = well fitted inhibition curve with a large enough effect in the signal ratio in the repeat runs, not every such curve was filed as active; the % refers to the signal ratio)
Summary of the method: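 ER-beta-UAS-bla HEK293T (GripTite) cells in 2% charcoal-stripped FBS medium were preincubated 6 hr at 37C, dosed with compound, then stimulated with 1 nM E2 (final) for 16 hr; beta-lactamase reporter read by B/G FRET fluorescence after 2 hr substrate loading.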

[19] = qHTS assay to identify small molecule antagonists of the sonic hedgehog signaling (Shh) pathway - cell viability counter screen (AID 1259367); note: nearly all actives have a fitted effect of over 55% in size
Summary of the method: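 Conditioned medium drove Shh signaling in 3T3 Gli1-Luc cells exposed to compounds at 37C and 5% CO2. Viability was determined from CellTiter-Fluor fluorescence, with reagent incubated 1 hr after 23 hr of treatment.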
% is set by controls: 0 for no effect and ±100 for the full control effect.

Sequence of Estrogen receptor beta (Homo sapiens) (Q92731 whole entry, looked up): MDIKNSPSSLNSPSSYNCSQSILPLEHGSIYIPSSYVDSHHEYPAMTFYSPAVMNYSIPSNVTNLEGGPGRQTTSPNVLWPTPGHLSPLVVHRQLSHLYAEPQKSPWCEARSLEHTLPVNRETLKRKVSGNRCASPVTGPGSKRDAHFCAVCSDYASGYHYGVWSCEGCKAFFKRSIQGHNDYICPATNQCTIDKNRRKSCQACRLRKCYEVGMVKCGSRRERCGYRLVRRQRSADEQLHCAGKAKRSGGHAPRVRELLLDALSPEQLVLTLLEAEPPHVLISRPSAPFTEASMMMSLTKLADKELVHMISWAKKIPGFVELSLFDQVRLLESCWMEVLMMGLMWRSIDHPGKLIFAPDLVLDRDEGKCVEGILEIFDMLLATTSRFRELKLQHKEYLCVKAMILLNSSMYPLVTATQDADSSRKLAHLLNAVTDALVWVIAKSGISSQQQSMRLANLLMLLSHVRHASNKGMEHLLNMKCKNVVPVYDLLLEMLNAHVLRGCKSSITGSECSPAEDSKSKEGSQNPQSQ
Sequence of Estrogen receptor (Homo sapiens) (P03372 whole entry, looked up): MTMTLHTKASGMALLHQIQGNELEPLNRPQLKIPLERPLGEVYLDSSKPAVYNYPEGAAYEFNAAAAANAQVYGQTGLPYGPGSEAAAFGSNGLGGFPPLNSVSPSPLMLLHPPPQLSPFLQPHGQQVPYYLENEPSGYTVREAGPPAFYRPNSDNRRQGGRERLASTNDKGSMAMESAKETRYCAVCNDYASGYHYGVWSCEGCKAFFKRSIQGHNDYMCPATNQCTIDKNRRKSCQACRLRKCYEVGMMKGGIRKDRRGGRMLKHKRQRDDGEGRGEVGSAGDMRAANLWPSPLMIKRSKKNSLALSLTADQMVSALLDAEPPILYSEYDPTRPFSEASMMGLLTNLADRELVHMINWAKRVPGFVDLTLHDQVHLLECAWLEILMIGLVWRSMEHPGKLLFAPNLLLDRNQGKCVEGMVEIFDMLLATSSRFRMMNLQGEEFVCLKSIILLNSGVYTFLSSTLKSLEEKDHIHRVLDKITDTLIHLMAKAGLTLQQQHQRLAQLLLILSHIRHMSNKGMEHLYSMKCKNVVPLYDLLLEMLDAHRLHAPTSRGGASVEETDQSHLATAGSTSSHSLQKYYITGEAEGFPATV

N[C@@H](Cc1ccc(O)cc1)C(=O)O
inactive: activity change, negative = cytotoxicity [1] -0.381% [at 6.97 µM] | activity change, negative = cytotoxicity [2] 10.4% [at 6.97 µM] | activity change [3] 0.851% [at 6.97 µM, active compounds read high] | activity change, negative = cytotoxicity [4] -4.17% [at 6.97 µM] | cytotoxicity increase [5] -2.53% [at 6.97 µM] | activity change, negative = cytotoxicity [6] -0.913% [at 8.39 µM] | viability change, negative = cytotoxic [7] 0.626% [at 8.39 µM] | outcome [8] | activity change, negative = inhibition [9] 6.85% [at 8.39 µM] | viability change, negative = cytotoxic [10] -1.95% [at 8.39 µM] | activity change [11] -0.171% [at 8.39 µM] | activity change, negative = inhibition [12] 29.1% [at 8.39 µM] | activation [13] 4.88% [at 8.39 µM] | activity change, negative = cytotoxicity [14] 0.232% [at 8.39 µM] | activity change, negative = cytotoxicity [15] 10.1% [at 8.39 µM]

C=CC/C=C/C
inactive: Potency [1] | Potency [2] | Potency [3] | Potency [4] | Potency [5] | outcome [6] | outcome [7] | outcome [16] | outcome [17] | outcome [10] | outcome [11] | Potency [12] | Potency [18] | outcome [14] | outcome [15]

Cc1ccccc1C(N)=O
inactive: Potency [1] | Potency [2] | Potency [3] | Potency [4] | Potency [5] | outcome [6] | outcome [7] | outcome [16] | Potency [9] | outcome [10] | outcome [19] | outcome [11] | Potency [12] | Potency [18] | outcome [14] | outcome [15]

O=C(O)c1cc2ccccc2nc1C(=O)O
inactive: Potency [1] | Potency [2] | Potency [3] | Potency [4] | Potency [5] | outcome [6] | outcome [7] | outcome [16] | outcome [10] | outcome [11] | Potency [12] | Potency [13] | Potency [18] | outcome [14] | outcome [15]

CCC(C)C(C)=O (configuration not stated)
inactive: Potency [1] | Potency [2] | Potency [3] | Potency [4] | Potency [5] | outcome [6] | outcome [7] | outcome [16] | outcome [17] | outcome [10] | outcome [19] | outcome [11] | Potency [12] | Potency [18] | outcome [14]

O=C(O)CONC(=O)c1ccccc1
inactive: Potency [1] | Potency [2] | Potency [3] | Potency [4] | Potency [5] | outcome [6] | outcome [7] | Potency [9] | outcome [17] | outcome [10] | outcome [19] | outcome [11] | Potency [12] | outcome [14]

C/C(CC(C)C)=N\O
inactive: Potency [1] | Potency [2] | Potency [3] | Potency [4] | Potency [5] | outcome [6] | outcome [7] | outcome [16] | outcome [10] | outcome [19] | outcome [11] | Potency [12] | Potency [13] | Potency [18] | outcome [14] | outcome [15]

CN(C)CCN(C)CCO
inactive: Potency [1] | Potency [2] | Potency [3] | Potency [4] | Potency [5] | outcome [6] | outcome [7] | outcome [16] | outcome [17] | outcome [10] | outcome [19] | outcome [11] | Potency [12] | Potency [18] | outcome [14] | outcome [15]
